6 molecules from PubChem BioAssay (NCATS) can be followed below.

Test [1] can be described thus: qHTS drug screen for cell cycle checkpoint inhibitors in PARPi-resistant BRCA-mutant ovarian cancer cell lines. (AID 1963452; calls by dose curve). As to conditions: PEO1/OlaR viability, CellTiter-Glo luminescence, 96 h, stronger effect = lower value. In outline:
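PEO1, PEO4 and PEO1/OlaR ovarian cancer cells, 600 per well, exposed 96 h at 37C to a dilution series. Viability read by CellTiter-Glo luminescence, normalized to DMSO and empty wells; activity summarized as Z-AUC.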
For orientation: qHTS replaces the single test concentration by a dilution series.

Test [2] is described as follows: qHTS profiling for inhibitors of Plasmodium falciparum proliferation (AID 504749).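 Note: 0% = DMSO vehicle and full inhibition = artemisinin control; nearly all actives have a fitted effect of over 60% in size.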 As to conditions: P. falciparum in erythrocytes, SYBR Green DNA, 72 h. Summed up: (§1)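 In a 72 h erythrocytic culture (37 C, humidified, 5% CO2) at 2.5% hematocrit and 0.3% starting parasitemia, compounds were tested; SYBR Green I in detergent lysis buffer stained parasite DNA overnight.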

Another test has as its system 3D7. The description is as above. As to conditions: P. falciparum in erythrocytes, SYBR Green DNA, 72 h; series mostly up to 28.7 µM. In outline:
as §1

In a further test the test system is 7G8. The description is as above. To be noted: P. falciparum in erythrocytes, SYBR Green DNA, 72 h; series mostly up to 28.7 µM. In outline: as §1
The next test deals with AA1029. The test is described as above. To be noted: P. falciparum in erythrocytes, SYBR Green DNA, 72 h; series mostly up to 28.7 µM. Summed up: as §1
In another test the test system is AS120. The test is described as above. As to conditions: P. falciparum in erythrocytes, SYBR Green DNA, 72 h; series mostly up to 28.7 µM. Summed up: as §1
In another test the test system is ATS189. The test is described as above. As to conditions: P. falciparum in erythrocytes, SYBR Green DNA, 72 h; series mostly up to 28.7 µM. Summed up: as §1
The next test relates to ATS95. Described as above. As to conditions: P. falciparum in erythrocytes, SYBR Green DNA, 72 h; series mostly up to 28.7 µM. Summed up: as §1
The test system of the next test is C2A. The test is described as above. As to conditions: P. falciparum in erythrocytes, SYBR Green DNA, 72 h; series mostly up to 28.7 µM. Summed up:
as §1

The next test concerns CP185. The description is as above. To be noted: P. falciparum in erythrocytes, SYBR Green DNA, 72 h; series mostly up to 28.7 µM. In outline:
as §1

The subject of a further test is CP191. The test is described as above. To be noted: P. falciparum in erythrocytes, SYBR Green DNA, 72 h; series mostly up to 28.7 µM. In outline:
as §1

A further test deals with CP192. The test is described as above. As to conditions: P. falciparum in erythrocytes, SYBR Green DNA, 72 h; series mostly up to 28.7 µM. Summed up:
as §1

A further test has as its system CP194. The description is as above. To be noted: P. falciparum in erythrocytes, SYBR Green DNA, 72 h; series mostly up to 28.7 µM. Summed up:
as §1

In another test the test system is CP201. The test is described as above. To be noted: P. falciparum in erythrocytes, SYBR Green DNA, 72 h; series mostly up to 28.7 µM. In outline:
as §1

A short description of test [3]: qHTS for identification of novel therapeutic agents for treatment of microphthalmiaassociated transcription factor (MiT) renal cell carcinoma (RCC) (AID 1963991). As to conditions: CellTiter-Glo, 48 h, stronger effect = lower value. Summed up:
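Three TFE3-fusion RCC cell lines (UOK109, UOK124, UOK145), 500 cells/well, were exposed to the 1912-compound MIPE 4.0 library for 48 hours at 37 C. Viability was read by CellTiter-Glo luminescence, normalised to DMSO (100%) and empty wells (0%), with 11-concentration curve fits.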

Setting [4] is: measured here: PEO1 parental Z-AUC.
Where [5] appears, read: TFE3-RCC UOK109 viability, measured here: UOK109 Z-AUC.
The mark [6] stands for this setting: TFE3-RCC viability, measured here: UOK124 Z-AUC.
[7] abbreviates: TFE3-RCC viability, measured here: UOK145 Z-AUC.
Setting [8] is: at 28.7 µM (top of the series), parasite line A.
Where [9] appears, read: at 28.7 µM (top of the series), parasite line B.

The structures appear in SMILES notation. Results filed as inconclusive are left out. Active and inactive are the calls of the source. Unless noted, calls come from the whole dose curve; as a rule, active = well fitted inhibition curve with a large enough effect; inconclusive = small, poorly fitted or top-dose-only effect; inactive = flat fitted curve, though single readings scatter.

As for `Cc1cc2cc3c(C)cc(=O)oc3c(C)c2o1`, the Z-AUC was 0.166 (inactive) in [1], 0.892 in test [1] (setting [4]) and 0.841 in test [1] (measured here: PEO4 Z-AUC). The activity, negative = inhibition was 2% (inactive) in test [2] (at 12.8 µM (top of the series), parasite line A) and 12.4% (inactive) in [2] (at 12.8 µM (top of the series), parasite line B). Moreover, the Potency result in the test on 3D7, with 7G8, in the test with AA1029, with AS120, in the test on ATS189 and with ATS95 was “inactive” each time. Besides, the Potency result with C2A, with CP185, in the test on CP191, with CP192, in the test on CP194 and in the test on CP201 was “inactive” in each case.
As for `Cc1cc2c(s1)Nc1ccccc1N=C2N1CCN(C)CC1`, the Z-AUC in [1] was -0.767 (inactive); in [1] (setting [4]) it was -0.886; in test [1] (measured here: PEO4 Z-AUC), -0.45. The figures for the z-score in test [3] (setting [5]), in [3] (setting [6]) and in test [3] (setting [7]) were 0.52, 0.714 and 0.593, respectively. Besides, the activity, negative = inhibition in test [2] (setting [8]) was 6.07% (inactive); in test [2] (setting [9]), 8.04% (inactive). In addition, the Potency result with 3D7, in the test on AA1029, with AS120, in the test on ATS189, in the test with ATS95 and with C2A was “inactive” each time. The Potency result in the test with CP185, with CP191, in the test on CP192, in the test with CP194 and in the test with CP201 was “inactive” each time.
Take `COc1ccc(C2(C#N)CCC(C(=O)O)CC2)cc1OC1CCCC1` (stereo not drawn): the Z-AUC in [1] is 0.982 (inactive); in [1] (setting [4]) it was 1.47; in test [1] (measured here: PEO4 Z-AUC), 0.858. Moreover, the figures for the activity, negative = inhibition in test [2] (setting [8]) and in [2] (setting [9]) were 10.1% (inactive) and -9.11% (inactive), respectively. For the same molecule, the Potency result in the test on 3D7, in the test with 7G8, in the test with AA1029, in the test with AS120, with ATS189 and in the test on ATS95 was “inactive” in each case. For the same molecule, the Potency entry in the test with C2A, in the test with CP185, with CP191, in the test on CP192, in the test on CP194 and with CP201 was “inactive” each time.
Regarding `CCCCCCCCCCCCCCCCCCCCCCO`, the Z-AUC in test [1] is 0.761 (inactive); in test [1] (setting [4]) it was 0.472; in [1] (measured here: PEO4 Z-AUC), 0.414. The z-score in test [3] (setting [5]) came out at 0.385; in test [3] (setting [6]), 0.0399; in test [3] (setting [7]), 0.476. Also, the activity, negative = inhibition in [2] (setting [8]) was -0.041% (inactive); in test [2] (setting [9]), -11.9% (inactive). For the same molecule, the Potency result with 3D7, in the test with 7G8, in the test on AA1029, in the test on AS120, in the test with ATS189 and with ATS95 was “inactive” each time. Besides, the Potency result in the test with C2A, with CP185, with CP191, in the test on CP192 and with CP201 was “inactive” each time.
Consider `CC(C)(S)[C@@H](N)C(=O)O`, for which the Z-AUC in test [1] was 0.193 (inactive); in test [1] (setting [4]) it was 0.891; in test [1] (measured here: PEO4 Z-AUC), 1.3. For the same molecule, the z-score came out at 0.813 in test [3] (setting [5]), 0.506 in [3] (setting [6]) and 1.37 in test [3] (setting [7]). Also, the activity, negative = inhibition in [2] (setting [8]) is 1.57% (inactive); in test [2] (setting [9]), -13.2% (inactive). Further, the Potency entry in the test with 3D7, in the test on 7G8, in the test with AA1029, with AS120, in the test with ATS189 and in the test on ATS95 was “inactive” in each case. Moreover, the Potency result with C2A, with CP185, with CP191, with CP194 and in the test with CP201 was “inactive” throughout.
On to `c1ccc2[nH]c(-c3cscn3)nc2c1`, for which the Z-AUC was -1.4 (inactive) in test [1], -0.204 in [1] (setting [4]) and 0.0577 in test [1] (measured here: PEO4 Z-AUC). Besides, the results for the z-score in [3] (setting [5]), in test [3] (setting [6]) and in test [3] (setting [7]) were -0.345, 0.601 and -0.852, respectively. For the same molecule, the activity, negative = inhibition in [2] (setting [9]) is -25.8% (inactive). The Potency result with 3D7, with 7G8, in the test on AA1029, in the test with AS120, with ATS95 and in the test on C2A was “inactive” throughout. Also, the Potency entry in the test on CP191, in the test with CP192, with CP194 and in the test on CP201 was “inactive” each time.
